Experiment [1] can be described thus: ATG_CRE_CIS: Attagene CIS-FACTORIAL HepG2 Assay for human cAMP Responsive Element (CRE) binding protein 3 (AID 2282926). The conditions noted are these: HepG2 CRE cis-reporter, Attagene multiplexed mRNA; actives raise or lower the signal. The method in brief:
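Transfected HepG2 were treated for 24 hours, then RNA was extracted and reporter cDNA amplified with sequence-specific primers. Labelled fragments were separated by capillary electrophoresis, and the CRE signal was fitted bidirectionally with DMSO as baseline.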

The target of experiment [2] is CCAAT/enhancer-binding protein beta (Homo sapiens) (UniProt P17676). Briefly: ATG_C_EBP_CIS: Attagene CIS-FACTORIAL HepG2 Assay for human CCAAT/Enhancer Binding Protein (C/EBP) beta (AID 2282927). The conditions noted are these: HepG2 Attagene cis-factorial transcription factor reporter; actives raise or lower the signal. The method in brief: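 HepG2 transiently transfected with multiplexed reporter units under cis-regulatory promoters reporting endogenous C/EBPb activity. After 24 h exposure, reporter mRNA assayed by RT-PCR, fluorescent labelling, HpaI digestion and capillary electrophoresis; bidirectional fitting versus DMSO.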

The nature of experiment [3]: ATG_CMV_CIS: Attagene CIS-FACTORIAL HepG2 Assay for human CMV (Internal Marker) (AID 2282928).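 Further: endpoint acts as a background internal control marker rather than a target.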 The conditions noted are these: HepG2 CMV promoter reporter, transcription factor profiling; actives raise or lower the signal. The method in brief: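 Endogenous transcription factor activity read in HepG2 via transfected cis-promoter reporter units. After 24 h dosing, reporter mRNA measured by RT-PCR/capillary electrophoresis; gain or loss of signal fit relative to DMSO.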

The nature of experiment [4]: ATG_DR4_LXR_CIS: Attagene CIS-FACTORIAL HepG2 Assay for human Liver X Receptor (LXR), DR4 submotif (AID 2282929). The conditions noted are these: HepG2 Attagene DR4 cis-reporter, mRNA transcription; actives raise or lower the signal. The method in brief: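 After transient transfection with multiplexed cis-promoter reporter units, HepG2 cells received test chemicals for 24 h. Reporter mRNA induction, detected by fluorescence after RT-PCR and capillary electrophoresis, was scored relative to DMSO.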

Experiment [5] has as its target Aryl hydrocarbon receptor (Homo sapiens) (UniProt P35869). Briefly: ATG_Ahr_CIS: Attagene CIS-FACTORIAL HepG2 Assay for human Aryl Hydrocarbon Receptor (Ahr) (AID 2282930). Conditions: HepG2 AhR cis-factorial reporter transcription; actives raise or lower the signal. The essentials:
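HepG2 cells transiently transfected with cis-element-driven multiplexed reporter units; endogenous AhR activity read as reporter mRNA 24 h after dosing, via RT-PCR, 6-FAM labelling, HpaI digestion and capillary electrophoresis. Bidirectional fit relative to DMSO.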

A short description of experiment [6]: ATG_AP_1_CIS: Attagene CIS-FACTORIAL HepG2 Assay for human Activator Protein 1 (AP-1) (AID 2282931). The conditions noted are these: HepG2 Attagene cis-factorial AP-1 reporter mRNA; actives raise or lower the signal. The essentials: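 After 24 h incubation with test chemical, RNA from transfected HepG2 cells was reverse-transcribed, amplified, fluorescently labelled and digested before capillary electrophoresis. Reporters were driven by cis-regulatory promoters; activity fitted bidirectionally versus DMSO.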

Experiment [7] in a line: ATG_AP_2_CIS: Attagene CIS-FACTORIAL HepG2 Assay for human Activator Protein 2 (AP-2) (AID 2282932). The conditions noted are these: HepG2 AP-2 cis-reporter, Attagene transcription factor profiling; actives raise or lower the signal. The method in brief: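 HepG2 cells transiently transfected with cis-element reporter units and exposed for 24 h. Reporter mRNA measured by RT-PCR, FAM labelling, HpaI digestion and capillary electrophoresis. Changes in either direction fitted relative to DMSO.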

Experiment [8] is described as follows: ATG_BRE_CIS: Attagene CIS-FACTORIAL HepG2 Assay for human Bone Morphogenetic Protein (BMP) Response Element (BRE) (AID 2282933). Conditions: HepG2 BMP response element reporter, Attagene transcription factor profiling; actives raise or lower the signal. The essentials:
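Endogenous transcription factor activity at a BMP response element was monitored in transfected HepG2 cells 24 h after dosing. Fluorescent RT-PCR products were resolved by capillary electrophoresis, and activity was fitted in both directions versus DMSO.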

Experiment [9] deals with Retinoic acid receptor alpha (Homo sapiens) (UniProt P10276). Description: ATG_DR5_RAR_CIS: Attagene CIS-FACTORIAL HepG2 Assay for human Retinoic Acid Receptor Alpha (RARE), DR5 submotif (AID 2282934). Conditions: HepG2 Attagene cis-factorial RARE DR5 reporter, mRNA; actives raise or lower the signal. The method in brief:
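HepG2 cells transiently transfected with multiplexed reporter units; DR5 cis-element drives reporter through endogenous transcription factors. After 24 h dosing, reporter mRNA quantified by RT-PCR, fluorescent labeling, HpaI digestion and capillary electrophoresis; bidirectional fitting versus DMSO.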

In experiment [10] the target is Transcription factor E2F1 (Homo sapiens) (UniProt Q01094). Briefly: ATG_E2F_CIS: Attagene CIS-FACTORIAL HepG2 Assay for human E2F Transcription Factor 1 (AID 2282935). Conditions: HepG2 Attagene cis-reporter, E2F reporter RNA transcripts; actives raise or lower the signal. The essentials: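 Endogenous E2F1 activity read through cis-promoter reporter units transfected into HepG2. After 24 h compound treatment, reporter mRNA measured by RT-PCR, HpaI digestion and capillary electrophoresis. Bidirectional fit versus DMSO.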

A short description of experiment [11]: ATG_E_Box_CIS: Attagene CIS-FACTORIAL HepG2 Assay for human Enhancer Box (E-box) (AID 2282936). Conditions: HepG2 E-box cis-reporter transcription, actives raise or lower the signal. The essentials: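 HepG2 cells transiently transfected with multiplexed cis-element reporter units, dosed 24 h; reporter mRNA quantified by RT-PCR, 6-FAM labelling, HpaI digestion and capillary electrophoresis. E-box (USF1) signal fitted bidirectionally vs DMSO.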

A short description of experiment [12]: ATG_M_61_CIS: Attagene CIS-FACTORIAL HepG2 Assay for M61 Transcription Factor (Internal Marker) (AID 2282937). The conditions noted are these: HepG2 Attagene CIS-FACTORIAL M61 internal marker reporter; actives raise or lower the signal. The method in brief: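 Using transiently transfected HepG2 liver cells, reporter transcript levels were assessed 24 h post-dosing by RT-PCR and capillary electrophoresis. Changes in either direction were fitted relative to DMSO controls.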

Experiment [13] can be described thus: ATG_EGR_CIS: Attagene CIS-FACTORIAL HepG2 Assay for human Early Growth Response 1 (EGR1) (AID 2282938). Conditions: HepG2 Attagene CIS-FACTORIAL EGR reporter mRNA; actives raise or lower the signal. The method in brief:
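Fluorescent capillary-electrophoresis signal of reporter cDNA fragments serves as read-out. HepG2 cells bear transiently transfected cis-promoter reporter units and are exposed 24 h; gain- or loss-of-signal is fitted against DMSO.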

A short description of experiment [14]: ATG_M_19_CIS: Attagene CIS-FACTORIAL HepG2 Assay for M19 Transcription Factor (Internal Marker) (AID 2282939). Conditions: HepG2 Attagene CIS-FACTORIAL M19 internal marker reporter; actives raise or lower the signal. The method in brief:
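Background-control endpoint from a multiplexed HepG2 reporter panel. Cells carrying cis-regulated reporter constructs are treated 24 h, then reporter transcripts are amplified, fluorescently labelled and sized by capillary electrophoresis. DMSO defines baseline.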

Experiment [15] is described as follows: ATG_Ets_CIS: Attagene CIS-FACTORIAL HepG2 Assay for human Erythroblast Transformation Specific (ETS) (AID 2282941). The conditions noted are these: HepG2 ETS cis-reporter transcription, actives raise or lower the signal. The essentials: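 Steps: transfect HepG2 with multiple reporter units; treat compound 24 h; isolate RNA, DNase-treat, reverse-transcribe; PCR-amplify, label with 6-FAM, digest with HpaI; separate by capillary electrophoresis. Activity fitted both directions versus DMSO.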

Experiment [16] has as its target Hepatocyte nuclear factor 3-beta (Homo sapiens) (UniProt Q9Y261). Briefly: ATG_FoxA2_CIS: Attagene CIS-FACTORIAL HepG2 Assay for human Forkhead box A2 (FOXA2) (AID 2282942). Conditions: HepG2 cis-reporter transcription factor activity, 24 h; actives raise or lower the signal. The method in brief:
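Fluorescence signal of reporter cDNA fragments, separated by capillary electrophoresis, reflects endogenous transcription factor activity in transfected HepG2 after 24 h. Both increases and decreases fitted against DMSO.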

The nature of experiment [17]: ATG_FoxO_CIS: Attagene CIS-FACTORIAL HepG2 Assay for human Forkhead box O (FoxO) (AID 2282943). The conditions noted are these: HepG2 Attagene cis-reporter, FoxO element, mRNA; actives raise or lower the signal. The method in brief: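 HepG2 cells transiently transfected with cis-element-driven reporter units report endogenous FoxO activity. After 24 h chemical exposure, reporter mRNA quantified by RT-PCR, fluorescent labeling, HpaI digestion and capillary electrophoresis; bidirectional fit versus DMSO.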

Experiment [18] can be described thus: ATG_GATA_CIS: Attagene CIS-FACTORIAL HepG2 Assay for human GATA Binding Protein (AID 2282944). The conditions noted are these: HepG2 GATA cis-element reporter, Attagene multiplex mRNA; actives raise or lower the signal. The method in brief: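 Endogenous transcription factor activity was captured through cis-promoter-driven reporters in transfected HepG2 cells. After 24 h exposure, reporter transcripts were quantified by RT-PCR with fluorescent capillary electrophoresis, and responses fitted both directions against DMSO.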

Experiment [19] in a line: ATG_GLI_CIS: Attagene CIS-FACTORIAL HepG2 Assay for human Zinc Finger Protein GLI1 (AID 2282945). Conditions: HepG2, Attagene cis-factorial reporter mRNA, GLI element; actives raise or lower the signal. The essentials:
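Transiently transfected HepG2 cells report endogenous transcription factor activity via cis-element-driven reporter units. After 24 h compound exposure, reporter mRNA was measured by RT-PCR with capillary electrophoresis; bidirectional fitting against DMSO baseline.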

Experiment [20] is described as follows: ATG_ERE_CIS: Attagene CIS-FACTORIAL HepG2 Assay for Estrogen Response Element (ERE) (AID 2282940). Conditions: HepG2 ERE cis-reporter, Attagene RNA transcript; actives raise or lower the signal. The method in brief: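 Cells used were human hepatoma HepG2, transfected with multiple reporter transcription units under cis-regulatory promoters. Reporter mRNA, read 24 h post-dosing via fluorescent RT-PCR products on capillary electrophoresis, was fitted bidirectionally relative to DMSO.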

Results on four compounds are retold here after PubChem BioAssay (EPA / NIEHS).

Active and inactive are the calls of the source. How the source made its calls: active means hit-call score of the fitted dose curve at least 0.9, where 1 is the maximum; inactive means score below 0.9.

Chain of Aryl hydrocarbon receptor (Homo sapiens) (P35869 whole entry, looked up): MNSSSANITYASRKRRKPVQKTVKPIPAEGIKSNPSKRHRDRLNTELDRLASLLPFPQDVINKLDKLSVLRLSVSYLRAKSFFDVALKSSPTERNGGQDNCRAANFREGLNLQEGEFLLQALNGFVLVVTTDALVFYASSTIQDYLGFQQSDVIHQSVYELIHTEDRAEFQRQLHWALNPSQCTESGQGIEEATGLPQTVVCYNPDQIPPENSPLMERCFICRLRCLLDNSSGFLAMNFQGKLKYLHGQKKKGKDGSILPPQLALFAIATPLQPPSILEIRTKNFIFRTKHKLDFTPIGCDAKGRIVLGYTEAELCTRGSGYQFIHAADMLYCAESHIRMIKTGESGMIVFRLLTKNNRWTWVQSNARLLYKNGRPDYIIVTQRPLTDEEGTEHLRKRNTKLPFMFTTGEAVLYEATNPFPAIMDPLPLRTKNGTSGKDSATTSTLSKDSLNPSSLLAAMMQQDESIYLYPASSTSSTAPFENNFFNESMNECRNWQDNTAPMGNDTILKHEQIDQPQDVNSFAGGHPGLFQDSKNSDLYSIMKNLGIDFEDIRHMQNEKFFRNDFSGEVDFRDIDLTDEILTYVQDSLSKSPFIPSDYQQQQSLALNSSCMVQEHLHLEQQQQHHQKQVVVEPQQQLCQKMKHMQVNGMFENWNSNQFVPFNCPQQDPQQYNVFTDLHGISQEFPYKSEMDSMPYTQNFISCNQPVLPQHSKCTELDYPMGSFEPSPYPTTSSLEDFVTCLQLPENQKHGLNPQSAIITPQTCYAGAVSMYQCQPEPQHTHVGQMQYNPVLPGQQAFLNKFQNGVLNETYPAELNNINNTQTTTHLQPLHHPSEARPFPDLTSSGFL
Chain of CCAAT/enhancer-binding protein beta (Homo sapiens) (P17676 whole entry, looked up): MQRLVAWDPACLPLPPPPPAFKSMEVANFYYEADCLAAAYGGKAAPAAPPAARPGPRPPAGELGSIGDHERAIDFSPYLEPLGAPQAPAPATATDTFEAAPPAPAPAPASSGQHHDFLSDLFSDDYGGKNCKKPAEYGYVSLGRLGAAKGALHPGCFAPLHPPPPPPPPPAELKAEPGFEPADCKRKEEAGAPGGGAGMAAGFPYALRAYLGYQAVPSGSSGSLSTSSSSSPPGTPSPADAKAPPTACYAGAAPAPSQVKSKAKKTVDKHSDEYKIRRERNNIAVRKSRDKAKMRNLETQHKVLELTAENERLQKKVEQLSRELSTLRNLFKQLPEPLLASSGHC
Chain of Retinoic acid receptor alpha (Homo sapiens) (P10276 whole entry, looked up): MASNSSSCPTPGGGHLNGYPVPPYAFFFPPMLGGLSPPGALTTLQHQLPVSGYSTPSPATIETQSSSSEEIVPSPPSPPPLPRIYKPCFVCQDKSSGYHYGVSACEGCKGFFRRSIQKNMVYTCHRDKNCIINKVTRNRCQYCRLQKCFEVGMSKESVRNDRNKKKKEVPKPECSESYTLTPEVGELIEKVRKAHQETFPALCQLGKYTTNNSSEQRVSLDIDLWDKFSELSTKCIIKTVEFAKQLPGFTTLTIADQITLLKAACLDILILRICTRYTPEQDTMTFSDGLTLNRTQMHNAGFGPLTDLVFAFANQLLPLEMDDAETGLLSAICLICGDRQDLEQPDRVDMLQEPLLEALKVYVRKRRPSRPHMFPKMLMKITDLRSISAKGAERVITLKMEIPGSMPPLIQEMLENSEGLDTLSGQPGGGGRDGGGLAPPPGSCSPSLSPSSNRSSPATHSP
Chain of Transcription factor E2F1 (Homo sapiens) (Q01094 whole entry, looked up): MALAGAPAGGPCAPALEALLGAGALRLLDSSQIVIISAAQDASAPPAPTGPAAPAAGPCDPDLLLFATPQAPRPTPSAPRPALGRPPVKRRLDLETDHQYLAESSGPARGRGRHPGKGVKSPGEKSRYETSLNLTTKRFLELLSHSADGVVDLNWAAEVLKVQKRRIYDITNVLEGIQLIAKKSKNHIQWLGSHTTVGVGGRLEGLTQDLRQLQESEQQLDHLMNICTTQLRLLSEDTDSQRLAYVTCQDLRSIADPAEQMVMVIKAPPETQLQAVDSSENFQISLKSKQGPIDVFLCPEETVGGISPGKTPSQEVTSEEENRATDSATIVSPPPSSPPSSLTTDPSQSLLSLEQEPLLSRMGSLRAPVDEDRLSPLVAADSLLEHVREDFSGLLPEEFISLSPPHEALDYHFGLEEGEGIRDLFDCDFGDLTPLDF
Chain of Hepatocyte nuclear factor 3-beta (Homo sapiens) (Q9Y261 whole entry, looked up, the tested form may be a part): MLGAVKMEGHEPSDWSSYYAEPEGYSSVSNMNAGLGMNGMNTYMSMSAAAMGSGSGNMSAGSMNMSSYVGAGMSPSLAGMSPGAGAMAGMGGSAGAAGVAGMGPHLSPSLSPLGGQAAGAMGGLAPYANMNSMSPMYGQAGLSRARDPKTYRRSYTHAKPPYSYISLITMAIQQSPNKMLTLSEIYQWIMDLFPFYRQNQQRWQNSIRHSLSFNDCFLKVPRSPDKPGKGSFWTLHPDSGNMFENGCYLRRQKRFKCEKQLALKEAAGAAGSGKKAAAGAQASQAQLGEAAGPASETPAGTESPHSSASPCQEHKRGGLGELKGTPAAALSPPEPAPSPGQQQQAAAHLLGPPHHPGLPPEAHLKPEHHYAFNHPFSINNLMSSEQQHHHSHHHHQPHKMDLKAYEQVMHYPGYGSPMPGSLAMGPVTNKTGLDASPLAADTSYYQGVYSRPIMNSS

Take `COc1cc(C(C)C)ccc1C`: the call in experiment [1], in experiment [2], in experiment [3], in [4], in experiment [5] and in experiment [6] was inactive. Also, the result in experiment [7], in [8], in [9], in experiment [10], in experiment [11] and in experiment [12] was inactive. Moreover, the call in experiment [13], in experiment [14], in experiment [15], in [16], in experiment [17] and in [18] was inactive. For the same compound, the outcome in experiment [19] was inactive.
For the compound `O=C(Nc1ccc([N+](=O)[O-])cc1)Nc1ccc([N+](=O)[O-])cc1` (tested in a mixture with another compound), the call in experiment [1], in experiment [2], in [3], in experiment [4], in experiment [6] and in [7] was inactive. Besides, the compound was classed as inactive in experiment [8], in experiment [9], in experiment [10], in experiment [11], in experiment [12] and in experiment [13]. In addition, the result in [14], in [15], in [16], in experiment [17], in experiment [18] and in [19] was inactive. Besides, the AC50 in experiment [5] is 35.1 µM (active).
On to `CN(C)CCOc1ccc(/C(=C(/CCCl)c2ccccc2)c2ccccc2)cc1`, for which the outcome in [1], in experiment [2], in experiment [3], in [5], in [6] and in experiment [7] was inactive. Also, the outcome in experiment [8], in [9], in [10], in [11], in experiment [12] and in experiment [13] was inactive. Moreover, the result in [14], in experiment [15], in [16], in experiment [17], in experiment [18] and in experiment [19] was inactive. In addition, in experiment [4], the AC50 was 1.99 µM (active).
For the compound `Cc1ncc([N+](=O)[O-])n1CCO`, the result in [1], in experiment [2], in experiment [3], in experiment [4], in experiment [5] and in experiment [6] was inactive. For the same compound, the result in experiment [7], in experiment [8], in experiment [9], in experiment [10], in [11] and in experiment [12] was inactive. For the same compound, the compound was classed as inactive in experiment [13], in experiment [14], in experiment [20], in experiment [15], in experiment [16] and in [18]. Also, the compound was classed as inactive in [19].
